The nature of test [1]: qHTS assay to identify small molecule antagonists of the sonic hedgehog signaling (Shh) pathway (AID 1259369; calls by dose curve; also: nearly all actives have a fitted effect of over 45% in size; also: potency is read from the fitted curve at half-maximal effect). In outline: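 Inhibition of Shh signalling is measured as reduced Gli1-response-element firefly luciferase output in an NIH/3T3-derived stable reporter clone stimulated with conditioned medium for 24hr.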
Test [2] can be described thus: qHTS assay to identify small molecule agonists of the androgen receptor (AR) signaling pathway in the presence of an antagonist - cell viability counter screen (AID 1259379). Also: nearly all actives have a fitted effect of over 25% in size. Also: potency is read from the fitted curve at half-maximal effect. Summed up: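 Fluorescence from CellTiter-Fluor, added after 15 hr and read 1 hr later, gave cell viability. Cells were MDA-kb2 exposed to compounds (15 concentrations) in the presence of 3.0uM nilutamide at 37C, 0% CO2.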

Test [3] can be described thus: qHTS assay to identify small molecule antagonists of the estrogen receptor beta (ER-beta) signaling pathway - cell viability counter screen (AID 1259382).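 Also: HEK293T cells carrying ER-beta-UAS-bla reporter stimulated with estradiol; series mostly up to about 92 µM; nearly all actives have a fitted effect of over 55% in size.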 In outline:
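Following a 6 hr plating period, HEK293T cells carrying a UAS-driven beta-lactamase reporter under ER-beta control received compounds and 1nM E2 (final). After 16 hr at 37C and 2 hr substrate loading, CellTiter-Glo luminescence indicated viability.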
In general terms: qHTS replaces the single test concentration by a dilution series.

Test [4] in a line: qHTS assay to identify small molecule agonists of the estrogen receptor alpha (ER-alpha) signaling pathway in the presence of an antagonist - cell viability counter screen (AID 1259386).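 Also: cells exposed to compounds for 22 h at 37 °C before the viability read; nearly all actives have a fitted effect of over 30% in size.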 Also: potency is read from the fitted curve at half-maximal effect. Summed up: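 Cells are starved of estrogens for 5 days in charcoal-stripped serum, seeded for 24hr and co-treated with ICI-182,780 (10.0nM final) and test compounds. After 22hr at 37C, viability is read as CellTiter-Fluor fluorescence.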

Test [5] addresses Progesterone receptor (Homo sapiens) (UniProt P06401). Kind of test: qHTS assay to identify small molecule agonists of the progesterone receptor (PR) signaling pathway (AID 1346784; calls by dose curve; also: nearly all actives have a fitted effect of over 30% in size). Summed up:
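Agonist qHTS: compounds pinned onto 3,000 PR-UAS-bla HEK 293T cells per well in charcoal-stripped serum medium, 16hr at 37C, then beta-lactamase activity measured by LiveBLAzer FRET fluorescence after 2 hours at room temperature.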

The nature of test [6]: qHTS assay to identify small molecule antagonists of the progesterone receptor (PR) signaling pathway - cell viability counter screen (AID 1346798). Also: nearly all actives have a fitted effect of over 50% in size. Also: potency is read from the fitted curve at half-maximal effect. In outline:
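Cytotoxicity read as CellTiter-Glo luminescence (30 min, room temperature) in the same wells as the beta-lactamase readout. HEK293T PR-UAS-bla cells in charcoal-stripped 2% FBS received compound and R5020, then 16 h at 37C, 5% CO2.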

Test [7] is described as follows: qHTS assay to identify small molecule antagonists of the TGF-beta/Smad signaling pathway - cell viability counter screen (AID 1346824). Also: nearly all actives have a fitted effect of over 50% in size. In outline:
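SBE-bla HEK 293T cells, incubated overnight, then compound plus 0.25 ng/mL TGF-beta1 (stock added) for 5 hr at 37 C. Viability was read in the same wells by CellTiter-Glo luminescence after 30 min at room temperature.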

Test [8] can be described thus: qHTS assay to identify small molecule agonists of the TGF-beta/Smad signaling pathway - cell viability counter screen (AID 1346829). Also: top concentration of the series differs between compounds; nearly all actives have a fitted effect of over 45% in size. Summed up:
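Luminescence from CellTiter-Glo, read after a 30 min room-temperature incubation, gives cell viability of SBE-bla HEK 293T cells treated 5 hr with compounds at 37 C.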

A short description of test [9]: qHTS assay to identify small molecule agonists of the TGF-beta/Smad signaling pathway (AID 1346859; active = well fitted activation curve with a large enough effect in the signal ratio in the repeat runs, not every such curve was filed as active; the % refers to the signal ratio; also: series mostly up to about 77 µM). In outline:
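Fluorescence (ex 405 nm; em 460 and 530 nm) was read 2 h after LiveBLAzer FRET substrate at RT. The preceding compound treatment of overnight-plated SBE-bla HEK293T cells lasted 5 h at 37 C.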

The target in test [10] is Thyrotropin-releasing hormone receptor (Homo sapiens) (UniProt P34981). Put plainly: qHTS assay to identify small molecule antagonists of the thyrotropin-releasing hormone receptor (TRHR) signaling pathway (AID 1346877; active = well fitted inhibition curve with a large enough effect in the repeat runs, not every such curve was filed as active; also: series mostly up to about 51 µM). Summed up:
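Cells (TRHR-HEK293) are plated and kept 18 h at 37 °C/5% CO2. A calcium-sensitive dye is added for 2 h, compound follows for 5 min at room temperature, and TRH is then given at 1 nM final.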

For test [11] the target is unchanged. Kind of test: qHTS assay to identify small molecule agonists of the thyrotropin-releasing hormone receptor (TRHR) signaling pathway (AID 1346891; calls by dose curve; also: series mostly up to about 58 µM). Summed up: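 Agonist-mode intracellular calcium readout: kinetic fluorescence over 3 min at 1 s intervals after compound addition to TRHR-HEK293 cells (18 h seeded, 2 h dye-loaded at 37 C). Fifteen concentrations, triplicates.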

For test [12], the target named is Estrogen receptor (Homo sapiens) (UniProt P03372). Kind of test: qHTS assay to identify small molecule agonists of the estrogen receptor alpha (ER-alpha) signaling pathway in the presence of an antagonist (AID 1259383; calls by dose curve; also: top concentration of the series differs between compounds; nearly all actives have a fitted effect of over 15% in size). Summed up:
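Cells are hormone-deprived for 5 days (charcoal-stripped FBS, no phenol red), plated for 24hr, spiked with 10.0nM ICI-182,780, then dosed at 15 concentrations. After 22hr at 37C, ONE-Glo luminescence reports ERE-luciferase activity.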

Test [13] is described as follows: qHTS assay to identify small molecule agonists or antagonists of the thyroid stimulating hormone receptor (TSHR) signaling pathway - wild type cell line counter screen (AID 1259384; calls by dose curve). In outline: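 Wild-type Hek293 cells, 800/well, 18 h at 37C, then compound with Ro20-1724 for 30 min RT. cAMP by HTRF (cAMP-d2/anti-cAMP cryptate), 1 h RT, fluorescence read. 15 concentrations, triplicates.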

Test [14] addresses Thyrotropin receptor (Homo sapiens) (UniProt P16473). Put plainly: qHTS assay to identify small molecule antagonists of the thyroid stimulating hormone receptor (TSHR) signaling pathway (AID 1259385; calls by dose curve; also: nearly all actives have a fitted effect of over 20% in size). In outline: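 TSHR-HEK293 cells (800/well) plated 18 h, then compounds with Ro20-1724 and TSH at 1.5 ng/mL final, 30 min at room temperature. cAMP quantified by HTRF (cAMP-d2/anti-cAMP-cryptate, 1 h); 15 concentrations in triplicate.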

Test [15] deals with Progesterone receptor (Homo sapiens) (UniProt P06401). Kind of test: qHTS assay to identify small molecule antagonists of the progesterone receptor (PR) signaling pathway (AID 1346795; active = well fitted inhibition curve with a large enough effect in the signal ratio in the repeat runs, not every such curve was filed as active; the % refers to the signal ratio; also: potency is read from the fitted curve at half-maximal effect). Summed up: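 Antagonist mode with agonist R5020 at 1 nM final and 16 hr incubation at 37C. Reporter was beta-lactamase driven by UAS in HEK293T (PR-UAS-bla), 2% charcoal-stripped serum; signal from LiveBLAzer FRET substrate, 2 hr at room temperature.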
Progesterone receptor (Homo sapiens), sequence (P06401 whole entry, looked up): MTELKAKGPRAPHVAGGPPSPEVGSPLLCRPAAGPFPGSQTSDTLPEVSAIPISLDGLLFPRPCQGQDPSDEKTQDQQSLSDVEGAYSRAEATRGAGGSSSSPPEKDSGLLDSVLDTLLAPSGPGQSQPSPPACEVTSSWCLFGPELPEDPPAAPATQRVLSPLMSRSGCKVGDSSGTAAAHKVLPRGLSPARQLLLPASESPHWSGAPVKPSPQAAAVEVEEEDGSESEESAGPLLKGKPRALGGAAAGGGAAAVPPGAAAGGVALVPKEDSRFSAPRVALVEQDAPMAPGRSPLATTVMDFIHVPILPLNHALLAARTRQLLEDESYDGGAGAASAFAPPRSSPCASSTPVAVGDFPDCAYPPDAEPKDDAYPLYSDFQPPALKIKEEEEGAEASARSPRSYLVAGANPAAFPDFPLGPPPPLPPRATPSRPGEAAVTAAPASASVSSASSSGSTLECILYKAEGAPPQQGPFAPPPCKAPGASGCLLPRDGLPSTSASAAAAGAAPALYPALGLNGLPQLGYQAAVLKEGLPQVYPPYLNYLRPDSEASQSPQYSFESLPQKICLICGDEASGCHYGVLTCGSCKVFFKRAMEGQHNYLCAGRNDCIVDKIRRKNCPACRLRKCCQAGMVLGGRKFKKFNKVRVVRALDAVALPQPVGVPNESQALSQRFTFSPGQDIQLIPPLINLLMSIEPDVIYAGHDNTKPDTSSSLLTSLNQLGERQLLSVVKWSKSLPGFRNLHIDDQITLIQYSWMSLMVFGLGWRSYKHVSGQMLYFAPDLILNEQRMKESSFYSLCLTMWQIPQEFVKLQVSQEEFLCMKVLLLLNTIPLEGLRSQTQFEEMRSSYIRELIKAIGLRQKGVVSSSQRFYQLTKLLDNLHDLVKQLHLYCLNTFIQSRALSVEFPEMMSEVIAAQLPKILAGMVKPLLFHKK

Test [16] in a line: qHTS assay to identify small molecule agonists of the progesterone receptor (PR) signaling pathway - cell viability counter screen (AID 1346799; calls by dose curve; also: nearly all actives have a fitted effect of over 45% in size; also: potency is read from the fitted curve at half-maximal effect). In outline:
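Cytotoxicity measured by CellTiter-Glo luminescence (30 min, RT) in the same wells as the PR beta-lactamase agonist read. Those HEK293T cells had 16 h compound treatment at 37 C in 2% charcoal-stripped FBS medium.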

The nature of test [17]: qHTS assay to identify small molecule agonists of the estrogen receptor beta (ER-beta) signaling pathway - cell viability counter screen (AID 1259380). Also: nearly all actives have a fitted effect of over 30% in size. Also: potency is read from the fitted curve at half-maximal effect. Summed up: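 Same-well viability counter screen. Cells: ER-beta-UAS-bla HEK293T, plated 6 hr before compound, in 2% charcoal-stripped FBS. Compound exposure 16 hr, 37C; viability by CellTiter-Glo luminescence after 30 min at room temperature.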

Test [18] deals with Androgen receptor (Homo sapiens) (UniProt P10275). Kind of test: qHTS assay to identify small molecule agonists of the androgen receptor (AR) signaling pathway in the presence of an antagonist (AID 1259381; calls by dose curve; also: nearly all actives have a fitted effect of over 15% in size). Summed up:
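Cells are MDA-kb2 (human breast carcinoma, MMTV-luc, AR/GR responsive). Nilutamide is present at 3.0uM final throughout; compounds are added at 15 concentrations and incubated 16hr at 37C before ONE-Glo luminescence detection.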

Structures are written as SMILES. Results filed as inconclusive are left out. Active and inactive are the calls of the source. Unless noted, calls follow the shape of the dose curve; as a rule, active = well fitted curve in the direction sought with a large enough effect in the repeat runs; inconclusive = weak or mixed curves; inactive = no such curve, though single readings can be large; an effect the other way counts as inactive or inconclusive.

Thyrotropin-releasing hormone receptor (Homo sapiens), sequence (P34981 whole entry, looked up): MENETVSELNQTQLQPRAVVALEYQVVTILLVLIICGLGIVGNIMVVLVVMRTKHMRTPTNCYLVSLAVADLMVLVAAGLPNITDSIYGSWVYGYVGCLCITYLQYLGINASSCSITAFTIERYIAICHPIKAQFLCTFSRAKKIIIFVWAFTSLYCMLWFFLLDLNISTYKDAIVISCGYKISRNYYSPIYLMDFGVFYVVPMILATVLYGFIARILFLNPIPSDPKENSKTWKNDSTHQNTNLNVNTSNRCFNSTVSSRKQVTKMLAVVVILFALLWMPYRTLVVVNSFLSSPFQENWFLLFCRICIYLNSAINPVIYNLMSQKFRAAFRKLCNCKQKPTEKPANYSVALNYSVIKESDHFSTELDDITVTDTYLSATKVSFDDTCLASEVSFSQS
Thyrotropin receptor (Homo sapiens), sequence (P16473 whole entry, looked up): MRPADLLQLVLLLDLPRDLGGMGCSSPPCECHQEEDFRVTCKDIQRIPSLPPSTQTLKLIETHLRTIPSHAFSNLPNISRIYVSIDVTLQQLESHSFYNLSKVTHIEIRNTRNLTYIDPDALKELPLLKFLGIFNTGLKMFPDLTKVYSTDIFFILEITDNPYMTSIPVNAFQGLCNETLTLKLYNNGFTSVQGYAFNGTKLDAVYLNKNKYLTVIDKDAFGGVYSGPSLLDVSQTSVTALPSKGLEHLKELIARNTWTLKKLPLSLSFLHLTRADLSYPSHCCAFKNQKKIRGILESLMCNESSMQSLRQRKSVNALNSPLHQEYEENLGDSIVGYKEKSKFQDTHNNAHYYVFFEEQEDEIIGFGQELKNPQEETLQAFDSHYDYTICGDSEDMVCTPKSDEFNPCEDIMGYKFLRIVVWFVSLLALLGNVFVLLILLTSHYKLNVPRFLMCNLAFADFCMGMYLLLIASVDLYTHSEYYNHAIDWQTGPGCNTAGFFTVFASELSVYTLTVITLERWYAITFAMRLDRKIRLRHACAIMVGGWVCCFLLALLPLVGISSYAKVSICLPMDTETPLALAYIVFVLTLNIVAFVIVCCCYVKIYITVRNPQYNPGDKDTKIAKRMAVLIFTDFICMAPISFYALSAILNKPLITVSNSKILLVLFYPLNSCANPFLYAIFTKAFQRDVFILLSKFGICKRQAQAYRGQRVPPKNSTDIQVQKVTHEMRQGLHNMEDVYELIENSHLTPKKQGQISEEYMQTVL
Estrogen receptor (Homo sapiens), sequence (P03372 whole entry, looked up): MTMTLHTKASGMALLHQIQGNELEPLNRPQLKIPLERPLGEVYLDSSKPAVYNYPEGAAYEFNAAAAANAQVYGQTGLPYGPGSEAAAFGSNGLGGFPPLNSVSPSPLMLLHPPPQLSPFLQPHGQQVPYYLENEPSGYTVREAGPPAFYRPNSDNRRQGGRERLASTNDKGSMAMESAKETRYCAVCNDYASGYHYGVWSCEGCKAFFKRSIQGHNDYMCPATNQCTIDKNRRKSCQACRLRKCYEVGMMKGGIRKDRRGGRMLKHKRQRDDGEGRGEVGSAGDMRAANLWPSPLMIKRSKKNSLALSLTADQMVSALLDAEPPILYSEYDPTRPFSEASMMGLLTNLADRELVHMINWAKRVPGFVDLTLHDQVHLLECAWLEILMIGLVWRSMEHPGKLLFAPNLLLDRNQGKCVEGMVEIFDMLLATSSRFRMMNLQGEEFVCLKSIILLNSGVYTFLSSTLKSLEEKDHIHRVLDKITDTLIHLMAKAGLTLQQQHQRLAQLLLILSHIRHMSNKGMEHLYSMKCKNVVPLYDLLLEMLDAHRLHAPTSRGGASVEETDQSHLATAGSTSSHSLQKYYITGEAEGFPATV
Androgen receptor (Homo sapiens), sequence (P10275 whole entry, looked up): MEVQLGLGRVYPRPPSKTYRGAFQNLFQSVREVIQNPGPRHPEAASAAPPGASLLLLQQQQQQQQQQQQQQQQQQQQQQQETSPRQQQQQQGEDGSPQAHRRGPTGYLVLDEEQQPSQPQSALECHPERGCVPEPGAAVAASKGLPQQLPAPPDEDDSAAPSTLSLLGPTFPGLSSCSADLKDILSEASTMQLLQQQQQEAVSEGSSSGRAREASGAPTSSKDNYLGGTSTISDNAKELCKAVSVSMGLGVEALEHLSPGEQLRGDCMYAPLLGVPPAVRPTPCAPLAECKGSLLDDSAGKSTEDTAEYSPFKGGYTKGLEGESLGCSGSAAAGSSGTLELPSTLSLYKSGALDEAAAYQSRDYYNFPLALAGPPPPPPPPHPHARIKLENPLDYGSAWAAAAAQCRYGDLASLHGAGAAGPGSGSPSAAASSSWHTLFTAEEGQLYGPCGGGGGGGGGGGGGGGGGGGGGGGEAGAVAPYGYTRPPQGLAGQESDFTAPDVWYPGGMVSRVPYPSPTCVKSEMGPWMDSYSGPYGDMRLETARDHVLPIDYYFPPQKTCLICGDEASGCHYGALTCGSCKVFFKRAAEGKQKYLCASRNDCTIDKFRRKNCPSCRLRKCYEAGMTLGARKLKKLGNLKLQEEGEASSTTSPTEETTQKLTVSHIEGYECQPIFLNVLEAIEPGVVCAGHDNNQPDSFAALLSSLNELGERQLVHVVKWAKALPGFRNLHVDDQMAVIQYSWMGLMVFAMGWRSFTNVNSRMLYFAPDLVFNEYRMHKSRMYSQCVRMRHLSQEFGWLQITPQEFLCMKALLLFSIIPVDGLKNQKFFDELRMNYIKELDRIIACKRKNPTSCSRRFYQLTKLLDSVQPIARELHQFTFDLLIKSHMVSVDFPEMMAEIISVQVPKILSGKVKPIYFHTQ

Take `CN(C)c1ccc(N=Nc2ccccc2)cc1`: the Potency entry in [1], in test [3], in [5], in [6], in [7] and in [8] was “inactive” each time. In addition, the Potency entry in [10] and in [11] was “inactive” throughout. Further, the Potency in test [2] and in test [4] was 48.6 µM (active) in each case. For the same compound, the result in test [9] was inactive.
As to `CCOC(=O)OC1=C(c2cc(C)ccc2C)C(=O)NC12CCC(OC)CC2` (stereo not given), in test [1], the Potency is 17.2 µM (active). In addition, the Potency entry in test [2], in test [12], in [14], in [4], in test [15] and in test [6] was “inactive” in each case. For the same compound, the Potency entry in [16], in test [7], in test [8], in test [10] and in test [11] was “inactive” in each case. For the same compound, the compound was called inactive in [13] and in test [9].
Turning to `FC(F)(F)c1cccc(C2=CCN(CCc3ccc4ccccc4c3)CC2)c1`, the Potency entry in test [1], in test [2], in test [3], in test [4], in [5] and in test [6] was “inactive” throughout. Further, the Potency entry in test [7], in test [8], in [10] and in test [11] was “inactive” in each case. For the same compound, the call in [9] was inactive.
As to `O=C(O)C1C2CCC(O2)C1C(=O)O` (stereo not given), the Potency in test [1] was 15.8 µM (active). Further, the Potency entry in test [2], in test [17], in test [14], in test [4], in [5] and in [7] was “inactive” throughout. Besides, the Potency entry in test [10] and in test [11] was “inactive” throughout. The compound was called inactive in test [9].
For the compound `Nc1ccc([N+](=O)[O-])cc1Cl`, the Potency result in test [1], in test [17], in test [18], in [3], in test [12] and in test [14] was “inactive” throughout. The Potency result in [5], in [6], in [7] and in test [8] was “inactive” in each case. Besides, the call in test [13] and in test [9] was inactive. Besides, the Potency in test [4] and in [15] was 54.5 µM (active) in each case.
As for `CSCCCN=C=S`, the Potency entry in test [1], in test [17], in test [3], in test [14], in test [4] and in [5] was “inactive” each time. The Potency result in test [15], in test [6], in test [16], in test [7], in test [8] and in [10] was “inactive” each time. Moreover, in test [11], the Potency entry is “inactive”. The call in test [13] and in test [9] was inactive.
For `CC[C@H]1C[C@@H]2C[C@H]3c4[nH]c5ccc(OC)cc5c4CCN(C2)[C@@H]13`, the Potency in test [1] was 12 µM (active). The Potency entry in test [17], in [18], in test [3], in test [12], in test [5] and in [7] was “inactive” each time. For the same compound, the Potency entry in [8], in [10] and in test [11] was “inactive” throughout. Besides, in [9], the call was inactive.
For the compound `CCOCn1c(-c2ccc(Cl)cc2)c(C#N)c(Br)c1C(F)(F)F`, the Potency in test [1] was 0.611 µM (active); in [2], 6.86 µM (active); in test [17] it was 27.3 µM (active); in [4], 8.63 µM (active); in test [6], 12.2 µM (active); in test [16] it was 12.2 µM (active). Moreover, the call in test [13] was inactive. Besides, the Potency entry in test [10] and in [11] was “inactive” in each case.
